In ChEMBL document CHEMBL2218924, “A broad activity screen in support of a chemogenomic map for kinase signalling research and drug discovery” (Biochem J, 2013) one finds residual activity data, which are given here for one compound.

Assay [1] addresses T1, Ephrin type-A receptor 3 (Homo sapiens) (UniProt P29320).
T1 sequence (whole entry): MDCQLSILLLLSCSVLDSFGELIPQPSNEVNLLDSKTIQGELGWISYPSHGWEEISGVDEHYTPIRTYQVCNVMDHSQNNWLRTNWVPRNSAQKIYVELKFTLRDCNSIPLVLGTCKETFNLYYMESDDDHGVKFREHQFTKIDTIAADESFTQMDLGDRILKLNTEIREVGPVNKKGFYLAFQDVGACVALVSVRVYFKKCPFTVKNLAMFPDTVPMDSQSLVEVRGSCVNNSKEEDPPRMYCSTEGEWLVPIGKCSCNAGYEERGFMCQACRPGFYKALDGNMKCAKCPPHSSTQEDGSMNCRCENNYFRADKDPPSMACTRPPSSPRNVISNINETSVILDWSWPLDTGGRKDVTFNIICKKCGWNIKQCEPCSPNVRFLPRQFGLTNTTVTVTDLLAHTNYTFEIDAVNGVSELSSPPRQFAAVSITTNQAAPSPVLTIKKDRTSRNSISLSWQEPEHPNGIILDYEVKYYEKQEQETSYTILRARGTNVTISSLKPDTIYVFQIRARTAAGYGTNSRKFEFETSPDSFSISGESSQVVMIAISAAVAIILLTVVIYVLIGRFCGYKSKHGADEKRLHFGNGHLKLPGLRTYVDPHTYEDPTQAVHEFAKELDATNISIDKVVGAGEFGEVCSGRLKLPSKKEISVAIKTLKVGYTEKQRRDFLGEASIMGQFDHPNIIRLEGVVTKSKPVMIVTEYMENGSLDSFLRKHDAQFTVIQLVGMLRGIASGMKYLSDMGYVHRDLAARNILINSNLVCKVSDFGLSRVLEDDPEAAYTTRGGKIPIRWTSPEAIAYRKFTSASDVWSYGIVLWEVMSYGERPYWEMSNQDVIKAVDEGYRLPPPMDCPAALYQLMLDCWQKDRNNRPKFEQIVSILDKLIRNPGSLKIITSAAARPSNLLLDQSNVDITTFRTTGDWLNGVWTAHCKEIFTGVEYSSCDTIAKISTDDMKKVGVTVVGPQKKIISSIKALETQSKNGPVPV
Conditions: at 10 µM.

The target of assay [2] is Ephrin type-A receptor 4 (Homo sapiens) (UniProt P54764). To be noted: at 1 µM.
Ephrin type-A receptor 4 (Homo sapiens), sequence (P54764 whole entry): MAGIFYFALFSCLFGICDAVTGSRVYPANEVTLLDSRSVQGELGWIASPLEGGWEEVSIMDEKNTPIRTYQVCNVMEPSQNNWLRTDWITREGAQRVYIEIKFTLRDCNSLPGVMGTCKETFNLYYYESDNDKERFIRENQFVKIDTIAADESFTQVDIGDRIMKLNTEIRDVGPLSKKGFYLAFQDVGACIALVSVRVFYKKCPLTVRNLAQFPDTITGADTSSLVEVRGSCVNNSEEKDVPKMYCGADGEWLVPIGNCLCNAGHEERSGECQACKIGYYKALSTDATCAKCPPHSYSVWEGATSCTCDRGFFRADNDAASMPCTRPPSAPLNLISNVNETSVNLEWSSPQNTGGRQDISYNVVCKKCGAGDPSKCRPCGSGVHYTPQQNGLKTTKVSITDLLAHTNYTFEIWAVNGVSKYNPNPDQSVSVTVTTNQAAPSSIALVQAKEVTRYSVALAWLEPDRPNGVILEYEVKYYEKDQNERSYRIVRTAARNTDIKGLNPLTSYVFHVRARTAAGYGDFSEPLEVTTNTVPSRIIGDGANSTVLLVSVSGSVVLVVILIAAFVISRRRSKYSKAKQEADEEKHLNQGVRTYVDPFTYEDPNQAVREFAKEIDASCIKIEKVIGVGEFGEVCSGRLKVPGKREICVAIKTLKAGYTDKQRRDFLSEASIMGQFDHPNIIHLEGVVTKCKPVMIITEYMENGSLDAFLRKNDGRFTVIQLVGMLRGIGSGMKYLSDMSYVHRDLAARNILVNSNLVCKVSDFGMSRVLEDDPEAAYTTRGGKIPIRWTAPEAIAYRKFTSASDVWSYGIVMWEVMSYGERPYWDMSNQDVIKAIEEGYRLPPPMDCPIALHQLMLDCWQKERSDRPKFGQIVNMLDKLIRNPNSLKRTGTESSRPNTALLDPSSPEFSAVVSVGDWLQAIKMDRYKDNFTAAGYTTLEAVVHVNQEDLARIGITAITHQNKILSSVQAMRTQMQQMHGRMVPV
Assay [3] shares this target. To be noted: at 10 µM.
The target of assay [4] is Ephrin type-A receptor 5 (Homo sapiens) (UniProt P54756). Conditions: at 1 µM.
Ephrin type-A receptor 5 (Homo sapiens), sequence (P54756 whole entry): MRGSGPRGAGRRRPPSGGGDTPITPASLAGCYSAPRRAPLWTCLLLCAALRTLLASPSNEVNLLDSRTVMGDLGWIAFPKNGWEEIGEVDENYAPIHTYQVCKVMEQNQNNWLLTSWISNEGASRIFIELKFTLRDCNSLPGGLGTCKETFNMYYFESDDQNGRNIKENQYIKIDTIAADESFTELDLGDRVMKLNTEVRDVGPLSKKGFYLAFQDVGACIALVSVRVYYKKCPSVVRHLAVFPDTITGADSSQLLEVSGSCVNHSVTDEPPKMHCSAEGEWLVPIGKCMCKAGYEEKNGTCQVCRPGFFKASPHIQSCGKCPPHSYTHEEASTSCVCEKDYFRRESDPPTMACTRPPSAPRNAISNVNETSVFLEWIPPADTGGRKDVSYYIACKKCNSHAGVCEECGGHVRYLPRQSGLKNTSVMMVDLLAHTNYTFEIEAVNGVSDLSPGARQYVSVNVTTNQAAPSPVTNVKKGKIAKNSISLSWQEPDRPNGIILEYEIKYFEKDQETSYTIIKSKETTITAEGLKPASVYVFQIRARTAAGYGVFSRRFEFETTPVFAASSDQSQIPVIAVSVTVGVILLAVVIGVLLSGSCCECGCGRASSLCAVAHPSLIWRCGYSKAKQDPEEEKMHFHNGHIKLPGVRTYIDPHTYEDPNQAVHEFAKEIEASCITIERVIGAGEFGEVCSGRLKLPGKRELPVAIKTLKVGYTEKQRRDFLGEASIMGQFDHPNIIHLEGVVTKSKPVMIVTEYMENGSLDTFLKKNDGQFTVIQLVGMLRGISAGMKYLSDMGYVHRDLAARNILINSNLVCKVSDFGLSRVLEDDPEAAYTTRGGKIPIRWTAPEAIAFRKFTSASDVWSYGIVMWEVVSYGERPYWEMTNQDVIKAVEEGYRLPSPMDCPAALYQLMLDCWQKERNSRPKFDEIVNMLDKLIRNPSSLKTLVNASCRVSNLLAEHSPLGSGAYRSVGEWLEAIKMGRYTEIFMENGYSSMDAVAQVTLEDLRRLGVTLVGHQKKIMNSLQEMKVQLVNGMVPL
For assay [5] the target is unchanged. Conditions: at 10 µM.
Assay [6] has as its target Ephrin type-A receptor 7 (Homo sapiens) (UniProt Q15375). Conditions: at 1 µM.
The target is the same in assay [7]. To be noted: at 10 µM.
Assay [8] deals with T2, Ephrin type-A receptor 8 (Homo sapiens) (UniProt P29322).
T2 sequence (whole entry): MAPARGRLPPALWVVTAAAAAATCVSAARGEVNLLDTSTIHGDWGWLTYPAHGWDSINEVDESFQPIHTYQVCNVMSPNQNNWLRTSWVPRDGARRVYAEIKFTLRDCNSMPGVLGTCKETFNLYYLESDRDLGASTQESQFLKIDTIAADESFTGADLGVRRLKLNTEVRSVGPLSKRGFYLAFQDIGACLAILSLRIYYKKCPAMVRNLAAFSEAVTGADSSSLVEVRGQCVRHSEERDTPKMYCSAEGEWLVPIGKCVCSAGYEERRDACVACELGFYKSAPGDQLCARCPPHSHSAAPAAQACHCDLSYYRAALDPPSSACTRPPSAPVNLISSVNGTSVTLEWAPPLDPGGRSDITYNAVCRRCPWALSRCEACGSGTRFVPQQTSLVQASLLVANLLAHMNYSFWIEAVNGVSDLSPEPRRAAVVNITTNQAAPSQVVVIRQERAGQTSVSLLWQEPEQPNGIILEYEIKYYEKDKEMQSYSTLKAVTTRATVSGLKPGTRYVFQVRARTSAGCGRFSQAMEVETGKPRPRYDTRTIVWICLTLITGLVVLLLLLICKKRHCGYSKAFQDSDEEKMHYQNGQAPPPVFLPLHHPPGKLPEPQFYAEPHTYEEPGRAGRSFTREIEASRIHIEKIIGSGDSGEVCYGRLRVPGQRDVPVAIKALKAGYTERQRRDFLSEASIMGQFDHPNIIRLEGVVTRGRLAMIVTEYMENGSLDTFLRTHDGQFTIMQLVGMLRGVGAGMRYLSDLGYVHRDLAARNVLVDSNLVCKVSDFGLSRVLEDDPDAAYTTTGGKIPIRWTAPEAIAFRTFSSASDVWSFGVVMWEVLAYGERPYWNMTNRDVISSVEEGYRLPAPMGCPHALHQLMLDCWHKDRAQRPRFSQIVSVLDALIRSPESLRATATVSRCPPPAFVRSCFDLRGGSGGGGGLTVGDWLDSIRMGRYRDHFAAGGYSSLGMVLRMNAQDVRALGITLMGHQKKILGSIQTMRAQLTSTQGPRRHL
Conditions: at 1 µM.

For assay [9], the target named is T2, Ephrin type-A receptor 8 (Homo sapiens). To be noted: at 10 µM.
Assay [10] addresses T3, Ephrin type-B receptor 1 (Homo sapiens) (UniProt P54762).
T3 sequence (whole entry): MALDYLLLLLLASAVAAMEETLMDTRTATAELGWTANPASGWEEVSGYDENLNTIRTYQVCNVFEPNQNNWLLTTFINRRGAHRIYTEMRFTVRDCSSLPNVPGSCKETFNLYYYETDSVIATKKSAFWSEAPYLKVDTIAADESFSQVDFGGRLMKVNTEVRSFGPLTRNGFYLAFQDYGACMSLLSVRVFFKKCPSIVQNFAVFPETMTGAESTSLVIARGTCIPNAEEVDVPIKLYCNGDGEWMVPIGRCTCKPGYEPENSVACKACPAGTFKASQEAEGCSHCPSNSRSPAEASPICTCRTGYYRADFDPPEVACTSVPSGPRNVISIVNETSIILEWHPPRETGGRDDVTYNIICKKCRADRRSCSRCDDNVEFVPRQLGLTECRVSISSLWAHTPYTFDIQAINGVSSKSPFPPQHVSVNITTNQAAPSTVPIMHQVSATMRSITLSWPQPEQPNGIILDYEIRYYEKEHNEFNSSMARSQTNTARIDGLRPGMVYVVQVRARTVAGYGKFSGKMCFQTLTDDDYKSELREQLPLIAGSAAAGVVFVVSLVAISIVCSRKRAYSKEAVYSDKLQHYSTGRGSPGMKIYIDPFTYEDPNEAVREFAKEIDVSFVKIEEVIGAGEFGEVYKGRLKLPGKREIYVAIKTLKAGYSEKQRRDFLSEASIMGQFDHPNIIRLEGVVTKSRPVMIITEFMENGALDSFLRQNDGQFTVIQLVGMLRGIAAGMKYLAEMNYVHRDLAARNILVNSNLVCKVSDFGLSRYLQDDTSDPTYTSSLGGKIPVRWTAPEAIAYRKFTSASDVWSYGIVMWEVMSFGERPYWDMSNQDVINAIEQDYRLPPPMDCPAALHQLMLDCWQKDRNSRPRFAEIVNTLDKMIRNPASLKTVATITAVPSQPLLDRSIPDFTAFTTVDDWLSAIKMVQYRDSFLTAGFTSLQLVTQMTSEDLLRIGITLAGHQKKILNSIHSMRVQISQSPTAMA
Conditions: at 1 µM.

Ephrin type-A receptor 7 (Homo sapiens), sequence (Q15375 28-998 limits assumed): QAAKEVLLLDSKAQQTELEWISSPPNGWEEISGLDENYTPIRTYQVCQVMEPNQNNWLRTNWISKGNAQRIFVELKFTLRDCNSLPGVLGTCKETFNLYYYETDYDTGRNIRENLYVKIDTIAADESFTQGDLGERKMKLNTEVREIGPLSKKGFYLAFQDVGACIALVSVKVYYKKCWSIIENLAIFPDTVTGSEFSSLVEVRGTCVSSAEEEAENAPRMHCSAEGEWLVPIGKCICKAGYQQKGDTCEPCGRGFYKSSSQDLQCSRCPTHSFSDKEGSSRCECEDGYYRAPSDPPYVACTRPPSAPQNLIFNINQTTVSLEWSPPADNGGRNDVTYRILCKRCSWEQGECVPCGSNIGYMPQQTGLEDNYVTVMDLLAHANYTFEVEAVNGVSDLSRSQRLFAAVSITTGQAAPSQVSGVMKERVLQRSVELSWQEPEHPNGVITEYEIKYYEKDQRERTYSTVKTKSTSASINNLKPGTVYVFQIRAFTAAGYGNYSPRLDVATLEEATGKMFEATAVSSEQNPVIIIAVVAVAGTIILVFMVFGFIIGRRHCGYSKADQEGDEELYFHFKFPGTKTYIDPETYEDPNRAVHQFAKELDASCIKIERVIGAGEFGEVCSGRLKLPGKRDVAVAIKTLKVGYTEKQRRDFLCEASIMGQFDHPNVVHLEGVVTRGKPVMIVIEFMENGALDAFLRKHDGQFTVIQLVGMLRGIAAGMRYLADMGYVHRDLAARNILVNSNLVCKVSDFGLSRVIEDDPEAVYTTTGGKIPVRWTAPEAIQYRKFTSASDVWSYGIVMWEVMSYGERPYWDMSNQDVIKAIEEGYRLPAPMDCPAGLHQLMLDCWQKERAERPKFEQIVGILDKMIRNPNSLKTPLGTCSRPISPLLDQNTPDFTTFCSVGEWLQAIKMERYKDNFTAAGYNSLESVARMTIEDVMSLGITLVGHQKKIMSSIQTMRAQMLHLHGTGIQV

As a reminder, the residual activity is the signal under treatment as a percentage of the control signal. In the case of `NC(=O)c1ccc2[nH]c(-c3ccc(Oc4ccc(Cl)cc4)cc3)nc2c1`, the residual activity in [1] was found to be 111%; in [2], 112%; in assay [3], 104%; in assay [4], 114%; in assay [5], 103%; in assay [6] it was 94%. Further, the residual activity was 81% in assay [7], 94% in assay [8], 96% in assay [9] and 95% in assay [10].
